In PubChem BioAssay (NCATS):
Inconclusive results are not listed. Calls of active or inactive are those of the source. Unless noted, the call rests on the fitted dose curve; in most records, active means well fitted curve in the direction sought with a large enough effect; inconclusive means small, poorly fitted or top-dose-only effect, or another doubt; inactive means no such curve, though single readings can be large; an effect the other way counts as inactive or inconclusive.

Experiments:
[1] = AP1 Signaling Pathway (AID 357; active means well fitted curve in either direction with a large enough effect, not every such curve was filed as active;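 further: ME-180 reporter cells stimulated with EGF at its EC50 level; on the % scale 0 is the no-effect control and ±100 the full control effect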)
Procedure, shortened: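 Beta-lactamase reporter under AP-1 response element, ME-180 background. Stimulus: EC50 EGF. Compound exposure 5 h, 37 °C. Detection: CCF4, 2.5 h RT, 460/530 nm. Values: AC50 from titration.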

[2] = biological target: Cytochrome P450 1A2 (Homo sapiens) (UniProt P05177); experiment: p450-cyp1a2 (AID 410; calls by dose curve; further: potency means the concentration at half of the fitted maximal effect;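 on activity change, negative = inhibition: -100% = full effect of reference inhibitor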)
Cytochrome P450 1A2 (Homo sapiens), sequence (P05177 whole entry, looked up): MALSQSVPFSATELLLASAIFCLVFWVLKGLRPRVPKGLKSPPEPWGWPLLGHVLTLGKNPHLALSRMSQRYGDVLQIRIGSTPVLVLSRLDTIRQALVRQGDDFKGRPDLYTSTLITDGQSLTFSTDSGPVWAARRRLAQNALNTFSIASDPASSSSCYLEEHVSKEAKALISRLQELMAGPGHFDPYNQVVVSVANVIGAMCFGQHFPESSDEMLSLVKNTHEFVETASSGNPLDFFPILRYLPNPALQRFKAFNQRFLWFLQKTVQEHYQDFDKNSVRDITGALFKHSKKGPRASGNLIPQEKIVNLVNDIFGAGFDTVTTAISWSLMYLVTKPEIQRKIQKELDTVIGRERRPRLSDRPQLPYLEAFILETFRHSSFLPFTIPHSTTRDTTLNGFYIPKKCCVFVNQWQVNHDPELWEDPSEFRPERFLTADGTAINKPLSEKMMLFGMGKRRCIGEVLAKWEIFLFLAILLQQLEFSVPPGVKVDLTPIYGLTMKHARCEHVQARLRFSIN
Procedure, shortened: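 Inhibition was calculated relative to 57 uM furafylline (full inhibition). The reaction used human CYP1A2 at 20nM with Luciferin-ME at its Km, 100uM, driven by an NADPH-regenerating system for 60 min at room temperature.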

[3] = NFAT Signaling Pathway (AID 444; active means well fitted curve in either direction with a large enough effect, not every such curve was filed as active;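 further: carbachol stimulus at about its EC50 of 1 µM final; on the % scale 0 is the no-effect control and ±100 the full control effect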); settings: Jurkat NFAT-bla M1, carbachol, beta-lactamase ratio, 5 h; at 17.2 µM (top of the series) unless noted
Procedure, shortened: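 Jurkat cells with NFAT-driven β-lactamase reporter and co-expressed M1 receptor, stimulated with carbachol (final 1 uM, ~EC50), compound titration, 5 h at 37 °C. CCF4 loaded 1 h at RT; 460/530 nm ratio gave %activity and AC50.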

[4] = Stat Signaling Pathway (AID 446; active means well fitted curve in either direction with a large enough effect, not every such curve was filed as active;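 further: ME-180 cervical cancer cells given 40 pM IL-6 alongside compound; SIE-controlled beta-lactamase reporter measured as 460/530 nm FRET emission ratio; on the % scale 0 is the no-effect control and ±100 the full control effect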)
Procedure, shortened: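 ME-180 cells carrying a SIE-driven beta-lactamase reporter are stimulated with 40 pM IL-6 for 5 h at 37C in the presence of compound. The 460/530 nm FRET substrate ratio is read after 2.5 h at RT. Data are normalised to 300 pM IL-6 and to 125 nM JAK inhibitor controls.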

[5] = biological target: 3',5'-cyclic-AMP phosphodiesterase 4B (Homo sapiens) (UniProt Q07343); experiment: qHTS Assay for Inhibitors of PDE-IV (AID 607; active means well fitted activation curve with a large enough effect in the main read-out, with a control signal flat, not every such curve was filed as active; further: % of control where 0% means no effect)
3',5'-cyclic-AMP phosphodiesterase 4B (Homo sapiens), sequence (Q07343 whole entry, looked up): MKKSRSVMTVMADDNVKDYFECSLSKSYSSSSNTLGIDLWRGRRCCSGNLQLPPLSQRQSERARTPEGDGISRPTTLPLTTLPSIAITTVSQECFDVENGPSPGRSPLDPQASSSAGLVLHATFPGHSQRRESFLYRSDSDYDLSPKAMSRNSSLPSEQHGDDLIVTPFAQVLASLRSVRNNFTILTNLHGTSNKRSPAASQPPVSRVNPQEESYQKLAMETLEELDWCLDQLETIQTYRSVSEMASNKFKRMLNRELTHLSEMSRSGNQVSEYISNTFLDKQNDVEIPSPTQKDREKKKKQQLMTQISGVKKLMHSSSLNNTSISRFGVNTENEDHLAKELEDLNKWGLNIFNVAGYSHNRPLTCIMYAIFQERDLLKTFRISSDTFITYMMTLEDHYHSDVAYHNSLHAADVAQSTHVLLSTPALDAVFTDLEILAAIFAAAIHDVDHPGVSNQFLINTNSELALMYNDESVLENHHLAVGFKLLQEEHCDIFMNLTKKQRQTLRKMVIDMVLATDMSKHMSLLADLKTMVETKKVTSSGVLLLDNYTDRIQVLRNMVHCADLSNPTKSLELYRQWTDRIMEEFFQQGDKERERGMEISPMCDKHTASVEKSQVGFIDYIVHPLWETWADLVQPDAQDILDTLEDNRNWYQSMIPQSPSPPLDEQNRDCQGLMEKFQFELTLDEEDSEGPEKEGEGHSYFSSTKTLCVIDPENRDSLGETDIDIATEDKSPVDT
Procedure, shortened: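 HEK293 ACTOne cells with CNG channel (1000/well), endogenous PDE4; membrane potential dye, compounds up to 22.9 uM final. Fluorescence Ex 535/Em 590; RO 20-1724 (100 uM final) as reference.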

[6] = qHTS Assay for Lipid Storage Modulators (AID 1519; calls by dose curve); settings: Drosophila S3 cells, BODIPY lipid droplet/cell ratio, laser cytometry, cells loaded with oleic acid; for activity change, negative = inhibition: at 25.7 µM (top of the series)
Procedure, shortened: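 Cells seeded at 5,000 per well were treated with compounds over a concentration series and loaded with oleic acid (400 uM, as added). Lipid droplet fluorescence (488 nm excitation, 500-530 nm channel) was read by laser-scanning cytometry and normalized to 20 uM Triacsin C.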

[7] = biological target: ATP-dependent 6-phosphofructokinase (Trypanosoma brucei brucei) (UniProt O15648); experiment: qHTS Assay to Find Inhibitors of T. brucei phosphofructokinase: hit validation (AID 492961); further: on the % scale 0 is the no-effect control and ±100 the full control effect
ATP-dependent 6-phosphofructokinase (Trypanosoma brucei brucei), sequence (O15648 whole entry, looked up): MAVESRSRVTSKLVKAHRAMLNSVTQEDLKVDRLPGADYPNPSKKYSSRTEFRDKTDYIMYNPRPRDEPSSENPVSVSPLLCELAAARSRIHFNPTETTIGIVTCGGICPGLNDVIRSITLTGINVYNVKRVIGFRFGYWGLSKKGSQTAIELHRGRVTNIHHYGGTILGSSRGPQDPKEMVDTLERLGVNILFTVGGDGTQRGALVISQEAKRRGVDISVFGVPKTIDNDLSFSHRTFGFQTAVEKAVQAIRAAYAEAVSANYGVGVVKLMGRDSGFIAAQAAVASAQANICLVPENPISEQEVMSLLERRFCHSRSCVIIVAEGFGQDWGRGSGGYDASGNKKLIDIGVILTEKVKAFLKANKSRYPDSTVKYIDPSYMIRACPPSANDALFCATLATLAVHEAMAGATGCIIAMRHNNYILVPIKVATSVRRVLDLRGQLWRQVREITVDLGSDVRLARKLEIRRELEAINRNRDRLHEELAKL
Procedure, shortened: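 Luminescence from ADP-Glo reports ADP generated as T. brucei PFK (1.25 nM) phosphorylates 0.5 mM fructose-6-phosphate using 0.1 mM ATP. Reactions ran 45 min at room temperature, pH 8.0.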

[8] = biological target: Luciferin 4-monooxygenase (Photinus pyralis) (UniProt P08659); experiment: Biochemical firefly luciferase enzyme assay for NPC (AID 624030);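 further: purified P. pyralis luciferase at 10 nM with luciferin and ATP substrate; 0% = DMSO and -100% = full luciferase inhibition by PTC124 control; nearly all actives have a fitted effect of over 70% in size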
Luciferin 4-monooxygenase (Photinus pyralis), sequence (P08659 whole entry, looked up): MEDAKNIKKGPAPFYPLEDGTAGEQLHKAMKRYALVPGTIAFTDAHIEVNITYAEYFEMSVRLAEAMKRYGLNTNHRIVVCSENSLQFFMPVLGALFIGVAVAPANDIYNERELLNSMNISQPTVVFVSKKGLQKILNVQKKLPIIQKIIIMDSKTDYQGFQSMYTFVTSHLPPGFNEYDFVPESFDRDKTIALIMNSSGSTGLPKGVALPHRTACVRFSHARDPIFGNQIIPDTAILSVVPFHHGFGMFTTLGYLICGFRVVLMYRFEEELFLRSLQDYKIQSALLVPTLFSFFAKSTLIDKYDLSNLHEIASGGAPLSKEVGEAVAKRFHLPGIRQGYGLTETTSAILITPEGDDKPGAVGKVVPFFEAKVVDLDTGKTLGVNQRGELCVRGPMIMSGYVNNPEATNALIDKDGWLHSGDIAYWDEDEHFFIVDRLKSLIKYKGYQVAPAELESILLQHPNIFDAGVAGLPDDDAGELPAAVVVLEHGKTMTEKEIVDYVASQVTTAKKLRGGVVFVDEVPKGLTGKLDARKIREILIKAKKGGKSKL
Procedure, shortened: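 Purified P. pyralis luciferase at 10 nM in 50 mM Tris Acetate (final), luminescence read within 5 minutes of enzyme addition to compounds. Activity normalised to PTC124 versus DMSO; concentration-response curves classed by r2, magnitude and activity.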

[9] = S16 Schwann cell PMP22 intronic element firefly luciferase assay (AID 624032);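 further: plate controls were DMSO for no effect and PTC124 positive control mean for full effect; nearly all actives have a fitted effect of over 30% in size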
Procedure, shortened: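 Rat S16 Schwann cells stably carrying firefly luciferase driven by a PMP22 intronic element, in 10% FBS, treated 24 h at 37 C. ONE-Glo luminescence normalized to PTC124 control and DMSO (0%); curves classed by r2, magnitude and activity.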

[10] = qHTS profiling for inhibitors of Plasmodium falciparum proliferation (AID 504749);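 further: 0% = DMSO vehicle and full inhibition = artemisinin control; nearly all actives have a fitted effect of over 60% in size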; settings: P. falciparum in erythrocytes, SYBR Green DNA, 72 h, at 12.8 µM (top of the series)
Procedure, shortened: (§1)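 Readout was DNA-dye fluorescence from lysed cultures, ex 485/em 535 nm. Parasitized red cells had grown 72 h with compound; data scaled between 0.29 uM artemisinin and DMSO wells and corrected using vehicle-only plates.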

[11] = test system: CP191; experiment: as above; settings: P. falciparum in erythrocytes, SYBR Green DNA, 72 h; series mostly up to 12.8 µM
Procedure, shortened: as §1

[12] = test system: CP217; experiment: as above; settings: P. falciparum in erythrocytes, SYBR Green DNA, 72 h; series mostly up to 12.8 µM
Procedure, shortened: as §1

[13] = test system: CP250; experiment: as above; settings: P. falciparum in erythrocytes, SYBR Green DNA, 72 h; series mostly up to 12.8 µM
Procedure, shortened: as §1

[14] = test system: CP256; experiment: as above; settings: P. falciparum in erythrocytes, SYBR Green DNA, 72 h; series mostly up to 12.8 µM
Procedure, shortened: as §1

[15] = test system: FAB9; experiment: as above; settings: P. falciparum in erythrocytes, SYBR Green DNA, 72 h; series mostly up to 12.8 µM
Procedure, shortened: as §1

[16] = test system: JCK; experiment: as above; settings: P. falciparum in erythrocytes, SYBR Green DNA, 72 h; series mostly up to 12.8 µM
Procedure, shortened: as §1

[17] = biological target: Mitogen-activated protein kinase 10 (Mus musculus) (UniProt Q61831); experiment: JNK3 AlphaScreen Assay (AID 530; active means well fitted curve in either direction with a large enough effect, not every such curve was filed as active)
Procedure, shortened: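 qHTS format: compounds tested as titrations against IL-1beta/TNF-alpha-activated HepG2 lysate JNK3 with biotin-GST-cJun substrate and 10 uM ATP at room temperature. Loss of anti-phospho-cJun AlphaScreen signal indicates inhibition.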

[18] = biological target: Ubiquitin carboxyl-terminal hydrolase 1 (Homo sapiens) (UniProt O94782); experiment: Inhibitors of USP1/UAF1: Pilot qHTS (AID 504865);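 further: rhodamine fluorescence freed from ubiquitin-rhodamine substrate followed over time; top concentration of the series differs between compounds; on the % scale 0 is the no-effect control and ±100 the full control effect; nearly all actives have a fitted effect of over 35% in size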
Ubiquitin carboxyl-terminal hydrolase 1 (Homo sapiens), sequence (O94782 whole entry, looked up): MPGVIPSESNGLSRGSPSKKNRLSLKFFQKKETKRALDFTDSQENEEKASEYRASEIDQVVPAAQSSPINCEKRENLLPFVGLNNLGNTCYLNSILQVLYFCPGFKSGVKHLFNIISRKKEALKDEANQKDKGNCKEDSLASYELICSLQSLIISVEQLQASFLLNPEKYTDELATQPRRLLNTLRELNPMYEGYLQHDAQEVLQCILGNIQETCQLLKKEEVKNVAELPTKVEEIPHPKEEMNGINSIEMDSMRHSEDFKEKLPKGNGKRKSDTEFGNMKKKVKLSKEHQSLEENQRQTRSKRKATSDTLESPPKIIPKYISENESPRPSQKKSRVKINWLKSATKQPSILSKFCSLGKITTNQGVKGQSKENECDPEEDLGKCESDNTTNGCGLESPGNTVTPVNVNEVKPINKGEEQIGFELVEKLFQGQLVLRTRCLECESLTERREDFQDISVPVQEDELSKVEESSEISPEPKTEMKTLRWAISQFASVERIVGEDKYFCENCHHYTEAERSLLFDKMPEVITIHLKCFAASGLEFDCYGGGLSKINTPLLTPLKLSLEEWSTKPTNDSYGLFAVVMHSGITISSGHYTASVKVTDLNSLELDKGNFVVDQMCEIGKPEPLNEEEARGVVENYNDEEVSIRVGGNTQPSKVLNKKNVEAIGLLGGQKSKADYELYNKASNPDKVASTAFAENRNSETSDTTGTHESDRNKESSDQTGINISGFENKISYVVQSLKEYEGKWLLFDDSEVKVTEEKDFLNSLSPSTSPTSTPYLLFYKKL
Procedure, shortened: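 USP1/UAF1 complex (1nM) preincubated with compound 15 min at room temperature, then Ub-Rho substrate (150nM final) added. Fluorescence read kinetically at 480/540 nm, 6 reads every 60 seconds. Buffer: 50mM HEPES pH 7.8, 0.5mM EDTA, 0.1 mg/ml BSA, 1mM TCEP, 0.01% Tween-20.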

[19] = biological target: Glucocorticoid receptor (Homo sapiens) (UniProt P04150); experiment: GR-EFC Redistribution (AID 451; calls by dose curve; further: potency means the concentration at half of the fitted maximal effect); settings: CHO-K1 GR-EFC translocation, beta-gal luminescence, 2 h
Glucocorticoid receptor (Homo sapiens), sequence (P04150 whole entry, looked up, the tested form may be a part): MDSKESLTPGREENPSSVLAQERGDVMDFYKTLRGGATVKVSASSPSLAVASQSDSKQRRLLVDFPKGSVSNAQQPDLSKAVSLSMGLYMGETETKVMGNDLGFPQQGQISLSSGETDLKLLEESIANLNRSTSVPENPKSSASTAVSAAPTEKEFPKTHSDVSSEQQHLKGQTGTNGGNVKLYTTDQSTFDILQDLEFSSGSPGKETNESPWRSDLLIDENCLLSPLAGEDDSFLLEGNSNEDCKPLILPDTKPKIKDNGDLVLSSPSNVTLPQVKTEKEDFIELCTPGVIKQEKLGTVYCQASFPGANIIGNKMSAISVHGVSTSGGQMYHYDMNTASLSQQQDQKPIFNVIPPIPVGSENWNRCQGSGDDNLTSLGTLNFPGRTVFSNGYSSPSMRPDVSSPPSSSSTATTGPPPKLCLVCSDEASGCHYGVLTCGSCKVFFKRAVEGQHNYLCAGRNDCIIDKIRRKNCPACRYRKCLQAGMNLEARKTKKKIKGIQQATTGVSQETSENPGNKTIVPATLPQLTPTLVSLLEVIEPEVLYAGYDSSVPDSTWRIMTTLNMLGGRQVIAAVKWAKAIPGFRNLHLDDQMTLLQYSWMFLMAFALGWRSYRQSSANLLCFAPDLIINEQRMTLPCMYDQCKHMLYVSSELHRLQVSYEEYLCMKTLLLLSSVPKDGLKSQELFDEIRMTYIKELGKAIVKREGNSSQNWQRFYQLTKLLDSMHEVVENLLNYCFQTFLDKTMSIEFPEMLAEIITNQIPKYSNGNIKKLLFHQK
Procedure, shortened: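 CHO-K1 cells expressing nuclear EA and GR-ED fragments of b-gal; compounds titrated up to 46 uM final, 2 h at 37 C. GR nuclear translocation read as complemented b-gal luminescence after 1 h RT detection.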

[20] = measured here: cell count channel max response
[21] = measured here: lipid channel max response

Cc1ccc(S(=O)(=O)NC(=O)NN2C[C@H]3CCC[C@@H]3C2)cc1
5.52%: max response [6, 20]
8.97%: max response [6, 21]
inactive: outcome [1] | Potency [2] | activity change, negative = inhibition [3] -2% | outcome [4] | outcome [5] | activity change, negative = inhibition [6] 2.69% | outcome [7] | Potency [8] | Potency [9] | activity, negative = inhibition ([10]; parasite line A) -0.0473% | activity, negative = inhibition ([10]; parasite line B) 12.1% | Potency [11] | Potency [12] | Potency [13] | Potency [14] | Potency [15] | Potency [16]

O=C(/C=C\C=C/c1ccc2c(c1)OCO2)N1CCCCC1
1.28%: max response [6, 21]
-1.9%: max response [6, 20]
inactive: outcome [1] | activity change, negative = inhibition [3] -3.46% | outcome [4] | Potency [17] | activity change, negative = inhibition [6] 2%
active: Potency [2] 3.16 µM

CO[C@]1(NC(=O)Cc2cccs2)C(=O)N2C(C(=O)O)=C(COC(N)=O)CS[C@H]21
inactive: outcome [1] | Potency [2] | activity change, negative = inhibition [3] 3.7% | outcome [4] | Potency [17] | outcome [5] | activity change, negative = inhibition [6] 2.57% | Potency [18]
0.943%: max response [6, 21]
-2.6%: max response [6, 20]

CC[C@H](CO)NCCN[C@@H](CC)CO
4.52%: max response [6, 21]
inactive: outcome [1] | Potency [2] | activity change, negative = inhibition [3] -11.9% | outcome [4] | outcome [5] | activity change, negative = inhibition [6] -0.966% | outcome [7] | Potency [18] | Potency [8] | Potency [9] | activity, negative = inhibition ([10]; parasite line A) -3.07% | activity, negative = inhibition ([10]; parasite line B) 5.7% | Potency [11] | Potency [12] | Potency [13] | Potency [14] | Potency [15] | Potency [16]
4.79%: max response [6, 20]

C#C[C@@]1(O)CC[C@@H]2[C@@H]3CCC4=CC(=O)CC[C@@H]4[C@H]3CC[C@]21C
-8.09%: max response [6, 20]
-9.96%: max response [6, 21]
inactive: outcome [1] | Potency [2] | activity change, negative = inhibition [3] -7.42% | outcome [4] | Potency [17] | outcome [5] | activity change, negative = inhibition [6] -2.83% | Potency [18]

Nc1c(O)cccc1C(=O)C[C@@H](N)C(=O)O
inactive: outcome [1] | Potency [2] | activity change, negative = inhibition [3] -7.19% | outcome [4] | Potency [19] > 20.6 µM | Potency [17] | outcome [5] | activity change, negative = inhibition [6] -1.89%
-9.91%: max response [6, 21]
-4.16%: max response [6, 20]

NS(=O)(=O)c1cc2c(cc1Cl)N[C@@H](C(Cl)Cl)NS2(=O)=O
-19.9%: max response [6, 20] | max response [6, 21]
inactive: outcome [1] | Potency [2] | activity change, negative = inhibition [3] -8.61% | outcome [4] | Potency [17] | outcome [5] | activity change, negative = inhibition [6] -2.63% | outcome [7] | Potency [18] | Potency [8] | Potency [9] | activity, negative = inhibition ([10]; parasite line A) -8.3% | activity, negative = inhibition ([10]; parasite line B) 4.19% | Potency [11] | Potency [12] | Potency [13] | Potency [14] | Potency [15] | Potency [16]
